Here are results for twelve molecules from PubChem BioAssay (EPA / NIEHS).

Records with an inconclusive call do not appear. Active and inactive are the calls of the source. How the source made its calls, unless noted: active means hit-call score of the fitted dose curve at least 0.9, where 1 is the maximum; inactive means score below 0.9.

Usually AC50 stands for the concentration giving half of the maximal activity seen.

The nature of experiment [1]: ATG_TGFb_CIS: Attagene CIS-FACTORIAL HepG2 Assay for human Transforming Growth Factor (TGF) (AID 2282967). To be noted: HepG2 Attagene CIS TGFb reporter, mRNA transcription; actives raise or lower the signal. A digest of the protocol:
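Readout: fluorescently labeled reporter cDNA fragments resolved by capillary electrophoresis after RT-PCR. Transfected HepG2 cells dosed for 24 h; endogenous TF activity at TGFB1-linked cis element; gain or loss fitted relative to DMSO.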

In experiment [2] the target is X-box-binding protein 1 (Homo sapiens) (UniProt P17861). The experiment in a line: ATG_Xbp1_CIS: Attagene CIS-FACTORIAL HepG2 Assay for human X-box Binding Protein 1 (XBP1) (AID 2282972). As to conditions: HepG2 XBP1 cis-element reporter, Attagene multiplex; actives raise or lower the signal. A digest of the protocol:
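After a 24-hour chemical exposure of HepG2 cells carrying cis-regulated reporters, reporter mRNA levels are assessed. Quantification uses RT-PCR, 6-FAM labelling and capillary electrophoresis. Gain- or loss-of-signal is fitted against DMSO.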

Experiment [3] can be described thus: ATG_M_19_TRANS: Attagene TRANS-FACTORIAL HepG2 Assay for M19 Transcription Factor (Internal Marker) (AID 2282974; active means hit-call score of the fitted dose curve at least 0.9, where 1 is the maximum). To be noted: HepG2 Attagene TRANS-FACTORIAL M19 internal marker reporter. A digest of the protocol:
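Multiplexed TRANS format: HepG2 liver cells bearing transient GAL4-UAS reporter units, chemical treatment 24 h, reporter transcripts quantified by RT-PCR plus capillary electrophoresis. DMSO defines baseline.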

The nature of experiment [4]: ATG_GAL4_TRANS: Attagene TRANS-FACTORIAL HepG2 Assay for GAL4 (Internal Marker) (AID 2282976; active means hit-call score of the fitted dose curve at least 0.9, where 1 is the maximum). To be noted: HepG2 Attagene TRANS GAL4 internal marker reporter. The method in brief: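 Liver HepG2 line bearing multiplexed GAL4-UAS reporter constructs; 24 h chemical treatment. Transcripts were quantified as fluorescent fragments on capillary electrophoresis after RT-PCR and HpaI cut, with activity fitted upward from DMSO.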

Experiment [5] concerns the target Glucocorticoid receptor (Homo sapiens) (UniProt P04150). The experiment in a line: ATG_GR_TRANS: Attagene TRANS-FACTORIAL HepG2 Assay for human Glucocorticoid Receptor (GR) (AID 2282978; active means hit-call score of the fitted dose curve at least 0.9, where 1 is the maximum;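 further: activators score as hits since higher reporter transcript over DMSO is fitted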). As to conditions: HepG2 Attagene TRANS GR reporter, mRNA transcription. The method in brief: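 Transiently transfected HepG2 cells express chimeric NR-GAL4 proteins acting on GAL4-UAS reporter units. Compounds are applied for 24 h. mRNA induction over DMSO is measured by capillary electrophoresis.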

Experiment [6] addresses Bile acid receptor (Homo sapiens) (UniProt Q96RI1). The experiment in a line: ATG_FXR_TRANS: Attagene TRANS-FACTORIAL HepG2 Assay for Farnesoid X Receptor (FXR) (AID 2282979; active means hit-call score of the fitted dose curve at least 0.9, where 1 is the maximum;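 further: hits raise reporter mRNA above DMSO so AC50 marks FXR activation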). To be noted: HepG2 Attagene TRANS FXR-GAL4 reporter transcription. The method in brief: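 After 24 h chemical treatment of transfected HepG2 cells, GAL4-UAS reporter transcripts driven by an exogenous FXR-GAL4 fusion were measured by RT-PCR and capillary electrophoresis. Increases over DMSO were fitted.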

The target of experiment [7] is Oxysterols receptor LXR-beta (Homo sapiens) (UniProt P55055). Nature of the experiment: ATG_LXRb_TRANS: Attagene TRANS-FACTORIAL HepG2 Assay for human Liver X Receptor beta (LXRb) (AID 2282981; active means hit-call score of the fitted dose curve at least 0.9, where 1 is the maximum). To be noted: HepG2 Attagene TRANS GAL4-LXRb reporter, mRNA. The method in brief:
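Cells: HepG2, transiently transfected with GAL4-UAS reporter units plus LXRb-Gal4 fusion. Treatment: 24 h. Detection: reporter mRNA by RT-PCR, 6-FAM labelling, HpaI digestion, capillary electrophoresis.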

Experiment [8] concerns the target Hepatocyte nuclear factor 4-alpha (Homo sapiens) (UniProt P41235). The experiment in a line: ATG_HNF4a_TRANS: Attagene TRANS-FACTORIAL HepG2 Assay for human Hepatocyte Nuclear Factor 4 alpha (HNF4a) (AID 2282982; active means hit-call score of the fitted dose curve at least 0.9, where 1 is the maximum). To be noted: HepG2 HNF4a transactivation reporter, mRNA readout. A digest of the protocol:
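Transfected HepG2 reporter cells are dosed for 24 h; reporter RNA is reverse-transcribed, amplified, fluorescently labelled and HpaI-digested before CE sizing. Positive-direction fit against DMSO.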

The nature of experiment [9]: ATG_M_32_TRANS: Attagene TRANS-FACTORIAL HepG2 Assay for M32 Transcription Factor (Internal Marker) (AID 2282984; active means hit-call score of the fitted dose curve at least 0.9, where 1 is the maximum;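 further: transcript level of a background control reporter unit measured by RT-PCR and capillary electrophoresis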). To be noted: HepG2 Attagene TRANS M32 internal marker reporter. The method in brief: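 Using transiently transfected HepG2 cells exposed to test chemicals for 24 h, reporter transcripts are converted to labelled cDNA fragments and quantified by capillary electrophoresis. DMSO defines the activity baseline.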

Experiment [10] deals with Transcriptional activator Myb (Homo sapiens) (UniProt P10242). The experiment in a line: ATG_Myb_CIS: Attagene CIS-FACTORIAL HepG2 Assay for human Myeloblastosis (Myb) Proto-Oncogene Transcription Factor (AID 2282986). To be noted: HepG2 Attagene CIS-FACTORIAL Myb reporter transcription; actives raise or lower the signal. The method in brief: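 Using HepG2 liver cells bearing transiently transfected cis-promoter reporter constructs, the assay measures induction or loss of reporter mRNA after 24 hours of dosing. Detection used fluorescently labeled RT-PCR products separated by capillary electrophoresis.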

Experiment [11] has as its target Nuclear respiratory factor 1 (Homo sapiens) (UniProt Q16656). The experiment in a line: ATG_NRF1_CIS: Attagene CIS-FACTORIAL HepG2 Assay for human Nuclear Respiratory Factor 1 (NRF1) Orphan Gene (AID 2282987). To be noted: HepG2 NRF1 cis-element reporter, Attagene multiplex; actives raise or lower the signal. A digest of the protocol:
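Reporter mRNA induction or loss in HepG2 cells after 24 h dosing; cis-regulated reporter constructs report endogenous transcription-factor activity. Quantified by RT-PCR/capillary electrophoresis fluorescence, DMSO-referenced.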

Experiment [12] is described as follows: ATG_NFI_CIS: Attagene CIS-FACTORIAL HepG2 Assay for human Nuclear Factor I (NFI) (AID 2282989). As to conditions: HepG2 cis-regulatory reporter, NFI response element transcription; actives raise or lower the signal. The method in brief: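 Read-out: reporter mRNA via RT-PCR plus capillary electrophoresis with fluorescence detection. Transiently transfected HepG2 (endogenous TF activity on cis promoters), 24 h compound exposure; gain or loss of signal fitted against DMSO.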

Experiment [13] deals with Estrogen receptor (Homo sapiens) (UniProt P03372). Nature of the experiment: ATG_ERa_TRANS: Attagene TRANS-FACTORIAL HepG2 Assay for human Estrogen Receptor alpha (ERa) (AID 2282970; active means hit-call score of the fitted dose curve at least 0.9, where 1 is the maximum). To be noted: HepG2 Attagene TRANS ERa GAL4 reporter, mRNA. The method in brief: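 Multiplexed cell-based reporter format in HepG2: chimeric ERa-Gal4 protein drives GAL4-UAS reporter transcription. Fluorescent reporter mRNA quantified by capillary electrophoresis 24 hours after dosing; endpoint fitted as signal gain against DMSO.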

In experiment [14] the target is Nuclear receptor subfamily 4 group A member 2 (Homo sapiens) (UniProt P43354). The experiment in a line: ATG_NURR1_TRANS: Attagene TRANS-FACTORIAL HepG2 Assay for human Nuclear Receptor Related Protein 1 (NURR1) (AID 2282985; active means hit-call score of the fitted dose curve at least 0.9, where 1 is the maximum). To be noted: HepG2 Attagene TRANS reporter, mRNA readout. A digest of the protocol:
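Cells: HepG2, transiently transfected. Exposure: 24 h. Detection: fluorescence of labelled RT-PCR products separated by capillary electrophoresis; upward fit versus DMSO.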

The target of experiment [15] is Estrogen-related receptor gamma (Homo sapiens) (UniProt P62508). The experiment in a line: ATG_ERRg_TRANS: Attagene TRANS-FACTORIAL HepG2 Assay for human Estrogen-Related Receptor gamma (ERRg) (AID 2282977; active means hit-call score of the fitted dose curve at least 0.9, where 1 is the maximum;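 further: hits increase reporter signal over DMSO so potencies reflect activators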). To be noted: HepG2 Attagene TRANS reporter, ERRg transactivation. A digest of the protocol: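 Transient HepG2 transfectants, 24 h compound exposure, GAL4-UAS reporter mRNA by RT-PCR/6-FAM labelling/capillary electrophoresis; positive direction vs DMSO.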

The target in experiment [16] is Oxysterols receptor LXR-alpha (Homo sapiens) (UniProt Q13133). The experiment in a line: ATG_LXRa_TRANS: Attagene TRANS-FACTORIAL HepG2 Assay for human Liver X Receptor alpha (LXRa) (AID 2282980; active means hit-call score of the fitted dose curve at least 0.9, where 1 is the maximum). As to conditions: HepG2 Attagene TRANS reporter, LXRa transactivation. The method in brief:
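In this multiplexed TRANS system, compounds act on HepG2 cells carrying GAL4-UAS reporter units and a receptor-GAL4 fusion for 24 h. Induced reporter RNA is amplified, fluorescently labelled and sized by capillary electrophoresis, with DMSO as baseline.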

The target of experiment [17] is Steroid hormone receptor ERR1 (Homo sapiens) (UniProt P11474). The experiment in a line: ATG_ERRa_TRANS: Attagene TRANS-FACTORIAL HepG2 Assay for human Estrogen-Related Receptor alpha (ERRa) (AID 2282971; active means hit-call score of the fitted dose curve at least 0.9, where 1 is the maximum). To be noted: HepG2 Attagene TRANS reporter, ERRa transactivation. A digest of the protocol: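 Signal gain relative to DMSO for an ERRa-Gal4 chimeric receptor, read as reporter mRNA by RT-PCR/capillary electrophoresis. Human HepG2 liver cells, transient multiplex reporter transfection, 24 h chemical exposure.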

Experiment [18] in a line: ATG_M_06_TRANS: Attagene TRANS-FACTORIAL HepG2 Assay for M06 Transcription Factor (Internal Marker) (AID 2282983; active means hit-call score of the fitted dose curve at least 0.9, where 1 is the maximum;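 further: reporter transcript level by RT-PCR then capillary electrophoresis fluorescence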). As to conditions: HepG2 Attagene TRANS M06 internal marker reporter. The method in brief: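 Internal-marker background readout from a multiplexed TRANS reporter system in HepG2; 24 h dosing; mRNA induction quantified by RT-PCR plus capillary electrophoresis fluorescence; DMSO as negative control and baseline.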

Chain of Glucocorticoid receptor (Homo sapiens) (P04150 whole entry, looked up, the tested form may be a part): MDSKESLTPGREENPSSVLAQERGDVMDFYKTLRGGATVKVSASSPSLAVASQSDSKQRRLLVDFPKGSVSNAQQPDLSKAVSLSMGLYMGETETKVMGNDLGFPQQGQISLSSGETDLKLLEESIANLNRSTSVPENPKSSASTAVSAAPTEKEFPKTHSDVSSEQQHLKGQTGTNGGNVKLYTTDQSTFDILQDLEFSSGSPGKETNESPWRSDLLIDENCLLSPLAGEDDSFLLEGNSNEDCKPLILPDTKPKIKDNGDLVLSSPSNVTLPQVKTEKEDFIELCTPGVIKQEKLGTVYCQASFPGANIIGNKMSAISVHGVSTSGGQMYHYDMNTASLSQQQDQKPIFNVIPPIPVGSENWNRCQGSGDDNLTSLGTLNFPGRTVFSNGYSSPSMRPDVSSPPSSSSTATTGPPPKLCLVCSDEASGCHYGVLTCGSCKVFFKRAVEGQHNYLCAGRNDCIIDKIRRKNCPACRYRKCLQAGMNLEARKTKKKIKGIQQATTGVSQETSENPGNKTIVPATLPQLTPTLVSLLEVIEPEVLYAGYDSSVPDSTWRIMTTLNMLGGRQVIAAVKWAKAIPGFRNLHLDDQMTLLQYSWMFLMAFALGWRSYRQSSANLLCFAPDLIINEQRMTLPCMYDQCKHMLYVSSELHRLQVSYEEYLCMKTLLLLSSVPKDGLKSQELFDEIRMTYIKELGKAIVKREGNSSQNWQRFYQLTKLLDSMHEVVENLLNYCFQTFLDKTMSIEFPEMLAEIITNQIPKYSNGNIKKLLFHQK
Chain of Bile acid receptor (Homo sapiens) (Q96RI1 whole entry, looked up, the tested form may be a part): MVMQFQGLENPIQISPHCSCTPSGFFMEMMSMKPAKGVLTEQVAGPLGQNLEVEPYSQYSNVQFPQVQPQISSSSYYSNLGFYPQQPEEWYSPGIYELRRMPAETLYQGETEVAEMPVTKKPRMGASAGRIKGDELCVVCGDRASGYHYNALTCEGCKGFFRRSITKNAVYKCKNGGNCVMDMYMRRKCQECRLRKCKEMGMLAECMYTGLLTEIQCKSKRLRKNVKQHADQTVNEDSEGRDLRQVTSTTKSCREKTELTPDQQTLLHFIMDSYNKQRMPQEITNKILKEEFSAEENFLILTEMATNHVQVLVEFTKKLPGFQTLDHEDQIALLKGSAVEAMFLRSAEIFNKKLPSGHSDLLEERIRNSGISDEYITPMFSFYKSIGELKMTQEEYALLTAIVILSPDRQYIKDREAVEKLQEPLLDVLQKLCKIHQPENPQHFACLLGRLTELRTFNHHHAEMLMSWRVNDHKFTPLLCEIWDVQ
Chain of Oxysterols receptor LXR-beta (Homo sapiens) (P55055 whole entry, looked up, the tested form may be a part): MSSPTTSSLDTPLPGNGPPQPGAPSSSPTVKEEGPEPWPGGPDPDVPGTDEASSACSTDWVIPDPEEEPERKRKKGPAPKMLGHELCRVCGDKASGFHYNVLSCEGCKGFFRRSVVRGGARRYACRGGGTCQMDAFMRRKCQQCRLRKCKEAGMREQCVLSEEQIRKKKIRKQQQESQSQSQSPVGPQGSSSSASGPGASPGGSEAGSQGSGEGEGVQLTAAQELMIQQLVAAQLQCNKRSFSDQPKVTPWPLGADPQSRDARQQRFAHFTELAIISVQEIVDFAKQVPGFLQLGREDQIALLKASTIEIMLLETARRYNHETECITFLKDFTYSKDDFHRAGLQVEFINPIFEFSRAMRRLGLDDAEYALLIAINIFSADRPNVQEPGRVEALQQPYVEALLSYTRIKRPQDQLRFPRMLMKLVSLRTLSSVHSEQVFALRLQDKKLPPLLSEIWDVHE
Chain of Estrogen receptor (Homo sapiens) (P03372 whole entry, looked up, the tested form may be a part): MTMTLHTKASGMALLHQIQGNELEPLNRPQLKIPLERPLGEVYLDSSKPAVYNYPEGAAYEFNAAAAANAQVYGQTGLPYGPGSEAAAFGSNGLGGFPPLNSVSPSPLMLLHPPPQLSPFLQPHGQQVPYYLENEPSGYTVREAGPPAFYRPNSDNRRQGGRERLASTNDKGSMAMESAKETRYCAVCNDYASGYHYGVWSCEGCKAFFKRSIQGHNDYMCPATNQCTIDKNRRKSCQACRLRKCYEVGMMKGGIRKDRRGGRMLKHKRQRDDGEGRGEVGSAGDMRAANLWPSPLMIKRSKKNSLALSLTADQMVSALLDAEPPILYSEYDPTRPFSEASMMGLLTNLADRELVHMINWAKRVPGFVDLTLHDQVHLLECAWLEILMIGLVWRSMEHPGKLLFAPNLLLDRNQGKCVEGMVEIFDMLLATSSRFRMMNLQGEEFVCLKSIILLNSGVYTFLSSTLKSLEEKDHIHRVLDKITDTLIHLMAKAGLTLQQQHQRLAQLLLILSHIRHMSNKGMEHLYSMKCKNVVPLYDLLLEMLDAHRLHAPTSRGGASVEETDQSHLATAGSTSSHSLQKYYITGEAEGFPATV
Chain of Hepatocyte nuclear factor 4-alpha (Homo sapiens) (P41235 whole entry, looked up): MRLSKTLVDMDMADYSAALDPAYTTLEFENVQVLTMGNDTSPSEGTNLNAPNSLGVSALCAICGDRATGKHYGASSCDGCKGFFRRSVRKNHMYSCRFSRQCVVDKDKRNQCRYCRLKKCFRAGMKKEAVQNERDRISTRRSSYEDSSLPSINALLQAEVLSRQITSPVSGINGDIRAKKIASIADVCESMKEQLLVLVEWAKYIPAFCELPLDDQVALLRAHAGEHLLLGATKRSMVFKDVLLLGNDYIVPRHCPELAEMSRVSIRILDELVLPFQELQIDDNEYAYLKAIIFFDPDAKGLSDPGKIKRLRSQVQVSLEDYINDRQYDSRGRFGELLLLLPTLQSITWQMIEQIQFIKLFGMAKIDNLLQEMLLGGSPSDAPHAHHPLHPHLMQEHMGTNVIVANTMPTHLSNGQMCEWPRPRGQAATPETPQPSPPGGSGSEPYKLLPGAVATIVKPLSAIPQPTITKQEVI
Chain of X-box-binding protein 1 (Homo sapiens) (P17861 whole entry, looked up): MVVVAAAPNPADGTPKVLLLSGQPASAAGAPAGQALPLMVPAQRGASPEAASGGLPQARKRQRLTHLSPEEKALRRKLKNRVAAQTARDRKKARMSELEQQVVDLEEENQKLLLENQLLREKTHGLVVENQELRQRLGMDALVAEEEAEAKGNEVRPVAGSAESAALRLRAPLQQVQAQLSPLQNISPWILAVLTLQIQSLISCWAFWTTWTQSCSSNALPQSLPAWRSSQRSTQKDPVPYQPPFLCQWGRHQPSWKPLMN
Chain of Nuclear respiratory factor 1 (Homo sapiens) (Q16656 whole entry, looked up): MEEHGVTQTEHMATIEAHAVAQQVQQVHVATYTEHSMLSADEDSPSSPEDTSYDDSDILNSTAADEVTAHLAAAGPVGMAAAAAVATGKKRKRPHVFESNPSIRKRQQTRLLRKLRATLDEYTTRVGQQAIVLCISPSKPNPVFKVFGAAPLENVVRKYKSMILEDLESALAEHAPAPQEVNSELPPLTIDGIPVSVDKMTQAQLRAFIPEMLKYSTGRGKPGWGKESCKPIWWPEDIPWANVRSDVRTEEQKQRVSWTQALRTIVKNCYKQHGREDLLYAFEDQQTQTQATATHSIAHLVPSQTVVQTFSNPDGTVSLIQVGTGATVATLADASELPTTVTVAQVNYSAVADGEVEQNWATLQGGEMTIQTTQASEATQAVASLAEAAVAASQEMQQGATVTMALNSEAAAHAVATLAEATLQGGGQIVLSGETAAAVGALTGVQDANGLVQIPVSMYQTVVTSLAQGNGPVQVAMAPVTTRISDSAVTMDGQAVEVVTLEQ
Chain of Nuclear receptor subfamily 4 group A member 2 (Homo sapiens) (P43354 whole entry, looked up): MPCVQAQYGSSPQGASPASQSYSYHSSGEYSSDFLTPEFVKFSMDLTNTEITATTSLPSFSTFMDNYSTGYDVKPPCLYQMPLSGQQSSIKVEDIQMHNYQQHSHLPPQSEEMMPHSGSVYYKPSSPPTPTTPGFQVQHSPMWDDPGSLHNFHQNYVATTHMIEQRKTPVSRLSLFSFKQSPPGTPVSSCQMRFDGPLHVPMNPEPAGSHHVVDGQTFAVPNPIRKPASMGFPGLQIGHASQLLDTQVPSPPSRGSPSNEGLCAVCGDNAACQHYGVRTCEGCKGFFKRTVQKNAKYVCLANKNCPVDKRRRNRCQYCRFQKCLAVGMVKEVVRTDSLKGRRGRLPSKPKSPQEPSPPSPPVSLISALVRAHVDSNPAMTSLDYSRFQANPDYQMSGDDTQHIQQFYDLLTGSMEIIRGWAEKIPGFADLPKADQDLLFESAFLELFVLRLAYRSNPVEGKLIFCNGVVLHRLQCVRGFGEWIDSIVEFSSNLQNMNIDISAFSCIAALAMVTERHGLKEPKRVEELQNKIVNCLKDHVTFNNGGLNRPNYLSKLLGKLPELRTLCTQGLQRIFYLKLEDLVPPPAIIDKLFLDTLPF
Chain of Transcriptional activator Myb (Homo sapiens) (P10242 whole entry, looked up): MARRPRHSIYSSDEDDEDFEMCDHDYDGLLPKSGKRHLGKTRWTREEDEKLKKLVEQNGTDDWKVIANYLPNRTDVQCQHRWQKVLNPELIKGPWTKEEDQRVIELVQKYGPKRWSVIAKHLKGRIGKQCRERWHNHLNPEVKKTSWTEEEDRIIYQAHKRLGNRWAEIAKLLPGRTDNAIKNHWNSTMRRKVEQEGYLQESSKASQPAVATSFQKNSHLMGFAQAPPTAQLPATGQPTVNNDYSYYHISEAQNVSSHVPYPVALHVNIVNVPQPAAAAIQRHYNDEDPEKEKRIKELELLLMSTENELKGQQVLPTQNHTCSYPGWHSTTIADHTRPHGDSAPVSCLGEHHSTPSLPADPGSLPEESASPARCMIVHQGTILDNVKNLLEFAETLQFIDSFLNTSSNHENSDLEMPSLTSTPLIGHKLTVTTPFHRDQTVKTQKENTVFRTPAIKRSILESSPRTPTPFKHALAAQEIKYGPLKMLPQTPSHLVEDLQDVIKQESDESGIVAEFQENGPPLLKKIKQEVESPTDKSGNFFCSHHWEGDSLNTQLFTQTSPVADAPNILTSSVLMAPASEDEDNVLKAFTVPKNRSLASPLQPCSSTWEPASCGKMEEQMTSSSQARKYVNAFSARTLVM

For `O=C(O)c1cccc(C(=O)O)c1`, the molecule was called inactive in experiment [1], in [2], in [3], in experiment [4], in [5] and in experiment [6]. Further, the result in experiment [7], in experiment [8], in experiment [9], in [10], in experiment [11] and in [12] was inactive.

Regarding `O=C1CN(N=Cc2ccc([N+](=O)[O-])o2)C(=O)N1`, the call in experiment [1], in experiment [2], in experiment [3], in experiment [5] and in experiment [10] was inactive. The AC50 in experiment [13] was 32.1 µM (active).

`CCCCCCCCCCCCCCO`: the result in experiment [1], in [13], in experiment [2], in [3], in [7] and in experiment [11] was inactive. Besides, the AC50 in experiment [10] is 168 µM (active); in experiment [12], 179 µM (active).

In the case of `O=C(O)c1ccc2c(c1)nc(C(=O)NC1CCN(C3CC3)CC1)n2Cc1cc(-c2ccc(Cl)s2)on1`, the result in experiment [1], in [13], in [2], in [4], in experiment [6] and in experiment [8] was inactive. For the same molecule, the outcome in experiment [14], in [10], in experiment [11] and in experiment [12] was inactive.

`CC(C)CCCCCCOC(=O)C1CCCCC1C(=O)OCCCCCCC(C)C` (centres undefined): the result in [1], in experiment [2], in experiment [3], in [6], in experiment [7] and in experiment [14] was inactive. Further, the outcome in experiment [10], in [11] and in [12] was inactive.

In the case of `NC(=O)N1c2ccccc2C=Cc2ccccc21`, the outcome in [1], in [13], in experiment [2], in experiment [4], in [7] and in experiment [9] was inactive. Also, the molecule was called inactive in [10], in [11] and in [12].

As for `OC(Cn1cncn1)(Cn1cncn1)c1ccc(F)cc1F`, the result in experiment [1], in [13], in [2], in experiment [3], in experiment [15] and in experiment [5] was inactive. Further, the call in experiment [7], in experiment [14], in experiment [10], in experiment [11] and in experiment [12] was inactive.

For `C[C@]12C=CC(=O)C=C1CC[C@H]1[C@@H]3C[C@@H](O)[C@](O)(C(=O)CO)[C@@]3(C)C[C@H](O)[C@@]12F`, the molecule was classed as inactive in [1], in experiment [2], in experiment [16], in [8], in experiment [14] and in experiment [10]. Besides, the call in experiment [11] and in experiment [12] was inactive. The AC50 was 37.2 µM (active) in experiment [13] and 0.0585 µM (active) in [5].

With `OCCNCCO`, the call in experiment [1], in [17], in experiment [2], in experiment [4], in [15] and in experiment [5] was inactive. In addition, the molecule was called inactive in experiment [8], in [18], in experiment [10], in experiment [11] and in experiment [12].

For `Cn1c(=O)c2[nH]cnc2n(C)c1=O`, the call in experiment [1], in experiment [13], in [2], in experiment [3], in [6] and in experiment [8] was inactive. The outcome in experiment [14], in experiment [10], in experiment [11] and in experiment [12] was inactive.

For the molecule `COc1cc2c(c(OC)c1OC)-c1ccc(OC)c(=O)cc1[C@@H](NC(C)=O)CC2`, the molecule was classed as inactive in [1], in experiment [2], in [5], in experiment [6], in experiment [16] and in [7]. In addition, the call in [10] and in [12] was inactive. For the same molecule, the AC50 in [11] was 0.257 µM (active).

For `CCOC(N)=O`, the result in experiment [1], in experiment [13], in experiment [2], in experiment [4], in experiment [18] and in experiment [9] was inactive. For the same molecule, the result in [10], in experiment [11] and in experiment [12] was inactive.
